Screening results: PubChem BioAssay, several laboratories
This is a sample that favours compounds with a hit; in the whole collection about 1.7% have one here.
SUMO1 PPI mod = modulators of human SUMO1-mediated protein-protein interactions. SUMO1 binding to a labelled peptide, TR-FRET, 1 h. inhibition, % at 20 µM. 0.33% of 360,000 active; in the data active means inhibition above about 37%
Target sequence (P63165 whole entry, looked up): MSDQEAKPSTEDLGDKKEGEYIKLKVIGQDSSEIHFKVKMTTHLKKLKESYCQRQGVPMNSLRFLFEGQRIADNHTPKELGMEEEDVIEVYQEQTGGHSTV
Neddylation inh = inhibitors of human cullin neddylation; P61081+Q13564; TR-FRET cullin neddylation, biochemical; inhibition, % at 25 µM; 0.58% of 360,000 active; AID 651699; in the data active means inhibition above about 36%
Rin1-Abl PPI inh = inhibitors of human Rin1-Abl protein interaction; TR-FRET Rin1/Abl binding, biochemical; inhibition, % at 7.35 µM; 0.4% of 360,000 active; AID 588664; in the data active means inhibition above about 5%, passing the limit was not always enough
ATG4B inhibitor = ATG4B (human) cysteine protease inhibition. ATG4B cleavage of LC3-PLA2, NBD-HPC fluorescence, 1 h. Q9Y4P1. inhibition, % at 8.33 µM. 0.51% of 340,000 active
Neddyl conf = confirmation of human cullin neddylation inhibitors; shares compounds with Neddylation inh; TR-FRET cullin neddylation biochemical assay; calls only at 25 µM; 13% of 1,800 active;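 further: neddylation substrate is the cullin 1 ring ligase complex with SKP2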
The depositor's hits bear a star; i = inactive; nt = no result shown; + = active, no number. Unless noted, no stated cut-off is given here; in the data, active means inhibition above about 40%; inactive means the rest.

SMILES	SUMO1 PPI mod	Neddylation inh	Rin1-Abl PPI inh	ATG4B inhibitor	Neddyl conf
COc1ccc(CCn2c(O)c(C=Nc3ccc(NC(C)=O)cc3)c(=O)[nH]c2=O)cc1OC	-3	nt	1	10	nt
CCOCN(C(=O)CCl)c1c(C)cccc1CC	6	6	1	-8	nt
CN(C)C(=S)SSC(=S)N(C)C	3	-2	1	-9	nt
Cn1c2ccccc2c2c(C(=O)N3CCC4(CC3)OCCO4)cn(C3CCCC3)c(=O)c21	-4	30	0	-9	nt
CCOC(=O)[C@]12Cc3c(cc(OC)c(OC)c3OC)[C@H]1N(CCC(=O)OC)C(=O)c1ccccc12	-1	0	nt	nt	nt
CC1(C)Cc2c(sc3c2C(=O)NC(c2cccnc2)N3)CO1 (stereo unspecified)	-2	43*	-3	-11	i
CCOc1ccc(N=Cc2c(O)n(CCc3ccc(OC)c(OC)c3)c(=O)[nH]c2=O)cc1	-5	41*	1	1	i
O=C(c1ccc2c3c(cccc13)CC2)C1CCCN(Cc2ncc[nH]2)C1 (stereo unspecified)	-8	50*	-2	18	i
O=C(N/N=C/c1c(O)n(CCc2ccccc2)c(=O)[nH]c1=O)c1ccccc1	-5	44*	-2	-9	i
CC12CN3CC(C)(CN(C1)C3c1cccnc1)C2=O (stereo unspecified)	4	3	2	-14	nt
COC(=O)C1=CO[C@@H](C)[C@@H]2CN3CC[C@@]4(C(=O)Nc5ccccc54)[C@@H]3C[C@H]12	2	-12	-2	7	nt
CCC(C)n1c(O)c(/C=N/NC(=O)c2ccncc2)c(=O)[nH]c1=S (stereo unspecified)	-9	43*	-1	7	i
O=c1[nH]c(=S)n(-c2ccccc2Cl)c(O)c1C=NCCN1CCNCC1	-2	3	-2	0	nt
COc1ccc2c(CN3CC=C(c4ccccc4)CC3)cc(=O)oc2c1	-13	41*	3	-5	i
CCCCC(=O)N/N=C/c1c(O)n(-c2cccc3ccccc23)c(=O)[nH]c1=O	-2	41*	-4	1	i
COCCn1cc(C(=O)N2CCC3(CC2)OCCO3)c2c3ccccc3n(C)c2c1=O	2	39*	-4	-8	i
CC(CCN1CC1)=NNC(=O)Nc1cccc2ccccc12	-48	48*	-5	-1	i
O=[N+]([O-])c1cccnc1N1CCCNCC1	-15	-10	-2	3	nt
Cc1ccc(-c2cc(-c3ccccc3)cc(-c3ccccc3)[n+]2-c2ccccc2)cc1	-21	24	2	36	nt
FC(F)(F)Oc1ccc(NC2=NCCCS2)cc1	1	-1	-1	8	nt
CCOc1ccc2[nH]c(=O)c(CN(CCO)C3(c4nnnn4C4CCCCC4)CCCCC3)cc2c1	-7	39*	-1	-36	i
Cc1ccc(-c2cc(-c3ccc(C)cc3)[n+](-c3ccc(C(=O)[O-])cc3)c(-c3ccc(C)cc3)c2)cc1	-56	40*	-1	-1	+
NC(Cc1ccc(O)cc1)C(=O)NN=Cc1ccc(N(CCCl)CCCl)cc1 (stereo unspecified)	-19	41*	-4	-9	i
O=C1NC(=O)C2(Cc3ccccc3N3CCCC32)C(=O)N1c1cccc(Cl)c1 (stereo unspecified)	3	-5	-4	6	nt
Cc1ccc(CN2C(=O)NC(=O)C3(Cc4c(nc5ccccn5c4=O)N4CCCCCC43)C2=O)cc1 (stereo unspecified)	-1	44*	0	-10	i
C=CCOC(=O)c1ccccc1N	5	45*	2	0	i
O=C1NC(c2cccnc2)Nc2sc3c(c21)CCCC3 (stereo unspecified)	15	41*	0	-4	i
CCc1ccc2c(CN3CC=C(c4ccccc4)CC3)cc(=O)oc2c1	-11	-1	0	1	nt
OCCCCO	-1	-1	1	-6	nt
Nc1ccccc1C(=O)OCCOc1ccccc1	8	nt	-2	0	nt
